A selection: hits, their analogues and other compounds. The true share with any hit is near 2.2%.
TRAIL sens C8: caspase-8 TRAIL sensitization. NB7+C8 cells + TRAIL, ATPlite viability luminescence. inhibition (viability loss, TRAIL sensitization), % at 10 µM. 360,000 tested, 1% active. AID 624354;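 active means compounds causing at least 50% loss of cell viability in the single-dose screen, relative to plate controls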
HIF-2a block: inhibitors of HIF-2a; inhibition, % at 18.8 µM; AID 624352; 360,000 tested, 0.72% active; 786-0 RCC cells HIF-2a reporter, luciferase luminescence, overnight;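 active means inhibition of the luminescence signal of 40% or more relative to plate controls, in a single-dose primary screen at 18.75 µM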
PPC-1+TRAIL kill: compounds killing PPC-1 cancer cells with TRAIL present (potentiator screen, no TRAIL-free arm); cell killing (% activity), % at 4 µM or 5 µM; 220,000 tested, 0.41% active; PPC-1 cells + TRAIL, ATPLite viability luminescence;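 active means cell killing above 50% in the first pass at 4 µM, then a duplicate retest at 5 µM averaging 50% or more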;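 further: plate controls were cells with TRAIL plus DMSO for no effect and medium-only wells lacking cells for full effect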
CF NFkB inh: inhibitors of cystic fibrosis induced NF-kB; AID 588850; KKLEB NF-kB-GFP reporter, PAF-induced, GFP fluorescence overnight; inhibition, % at 5 µM; 360,000 tested, 0.86% active;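 active means at least 50% inhibition at 5 µM, scaled per plate between neutral and stimulator controls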;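 further: PAF is a Pseudomonas aeruginosa culture filtrate used as stimulus; plate controls were PAF-stimulated DMSO wells for no effect and unstimulated DMSO wells for full effect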
iPSC survival up: hiPSC single-cell survival enhancement; ATPlite luminescence; 100% = ROCK inhibitor wells, 0% = DMSO; survival enhancement, % at 20 µM; 360,000 tested, 0.044% active; AID 602274; in the data active means survival enhancement above about 18%;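 further: cells exposed to compounds for 16 hours before the ATP read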
KKLEB cytotox: reduces viability of KKLEB cystic fibrosis airway cells; KKLEB CF airway cells viability, ATPlite luminescence, overnight; stronger effect = lower value; cells stimulated with P. aeruginosa culture filtrate; activity change (cytotoxicity), % at 5 µM; 360,000 tested, 0.36% active; AID 602141;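 active means corrected activity change at or below -50% at 5 µM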
CF NFkB inh conf: CF NF-kB inhibition confirmation, single concentration. KKLEB CF airway cells, PAF-induced NF-kB-GFP fluorescence, overnight. inhibition, % at 5 µM. shares compounds with CF NFkB inh. 1,300 tested, 64% active. AID 602472; in the data active means inhibition above about 40%;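 further: stimulus PAF is a Pseudomonas aeruginosa filtrate and not platelet activating factor; plate controls were DMSO wells with stimulus for no effect and unstimulated DMSO wells for full effect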
The depositor's hits bear a star; nt = not tested or not shown.

SMILES	TRAIL sens C8	HIF-2a block	PPC-1+TRAIL kill	CF NFkB inh	iPSC survival up	KKLEB cytotox	CF NFkB inh conf
O=C(COc1ccc(S(=O)(=O)N2CCCCC2)cc1Cl)N1CCOCC1	9	5	nt	0	2	0	nt
O=C(OCc1ccccc1)c1cccc(-c2nnc(-c3ccccc3)o2)c1	-8	11	-8	-12	-3	6	nt
CCC(=O)OC1(C(C)=O)CCC2C3CCC4=CC(=O)CCC4(C)C3CCC21C (configuration not stated)	11	14	nt	51*	-2	-5	-89
CC(C)Cc1nc2oc3c(NCC4CCCO4)ncnc3c2c2c1CCC2 (configuration not stated)	23	16	38	76*	3	0	90*
CC(=O)Nc1ccc(-c2ccnc3c2CC(C)(C(=O)Nc2cccc(C(F)(F)F)c2)O3)cc1 (configuration not stated)	7	14	nt	-4	4	-4	nt
COc1ccccc1N(C)c1cc2c(c3c1ccn3C)C1CCC2O1 (configuration not stated)	0	16	nt	92*	-2	-18	31
CC(=O)c1c(O)cc2c3c1OC(C)(C)C1CCC(C)(CC31)O2 (configuration not stated)	16	12	nt	74*	9	-24	66*
Cc1ccc(Nc2nc3nonc3[nH]c2=O)cc1Cl	21	-145	14	52*	0	-35	81*
CC(C)(Oc1ccc(Cl)cc1)C(=O)OCc1nc2ccsc2c(=O)[nH]1	18	10	nt	2	0	1	nt
N#CCCN1CCN(CCC#N)C1=S	-6	10	nt	-2	1	1	nt
CCCN(C(=O)CSc1n[nH]c(-c2ccc(OC)cc2)n1)c1c(N)n(Cc2ccccc2)c(=O)[nH]c1=O	22	6	nt	-5	0	-4	nt
CCCC1O[C@@H]2C[C@H]3[C@@H]4CCC5=CC(=O)C=C[C@]5(C)[C@H]4[C@@H](O)C[C@]3(C)[C@]2(C(=O)CO)O1 (some centres not stated)	1	28	27	90*	-4	22	23
COc1ccc(NC(=O)COC(=O)C23CCC(=O)N2c2ccccc2S3)cc1 (configuration not stated)	7	9	14	-14	-1	4	nt
CC12CCC(C(=O)NCc3ccccc3Cl)(CC1=O)C2(C)C (configuration not stated)	-4	11	18	1	0	7	nt
COc1ccc(CC(=O)O/N=C(\N)Cc2cccc3ccccc23)cc1OC	8	-11	25	9	1	-19	nt
CCOC(=O)N1CCN(CC(=O)Nc2ccc([N+](=O)[O-])cc2C(=O)Nc2ccccc2F)CC1	21	10	24	67*	8	-6	26
C=C1C(=O)O[C@@H]2[C@H]3O[C@]3(C)CC/C=C(\C)CC[C@@H]12	20	19	nt	69*	-5	23	77*
COC(=O)c1cscc1S(=O)(=O)Cc1ccccc1	-13	0	nt	5	0	2	nt
O=[N+]([O-])c1cc(S(=O)(=O)N2CCCC2)ccc1OCCOc1ccccc1	-4	-19	nt	50*	0	-22	15
Cc1ccc(OCC(=O)NN=C2C3CC4CC(C3)CC2C4)cc1	-15	11	nt	2	1	-7	nt
CCCCc1ccc(NC(=S)Nc2ccc(Nc3ccc(OC)cc3)cc2)cc1	-9	-25	24	52*	-4	-19	0
Clc1cccc(Nc2nc(-c3ccncc3)nc3ccccc23)c1	37	8	2	64*	-1	-42	-40
Cn1ccc2c(N3c4ccccc4CCc4ccccc43)cc3c(c21)C1CCC3O1 (configuration not stated)	-8	7	nt	85*	-2	-17	15
COc1ccc(Cl)cc1NC(=O)CN(C)C(=O)c1cc(-c2ccncc2)nc2ccccc12	8	6	nt	61*	1	-36	10
O=C(Nc1ccc2c(c1)OCO2)c1cc(C2CCCN(C(=O)C3CCCCC3)C2)on1 (configuration not stated)	12	-71	nt	-9	-3	-2	nt
SMILES	TRAIL sens C8	HIF-2a block	PPC-1+TRAIL kill	CF NFkB inh	iPSC survival up	KKLEB cytotox	CF NFkB inh conf
O=C(NCCc1c[nH]c2ccccc12)c1ccc([N+](=O)[O-])o1	19	5	nt	70*	-1	-8	43*
O=[N+]([O-])c1ccc(CSc2nnc(Cc3ccccc3)o2)cc1	-14	14	-4	-12	1	4	nt
COc1cc2ccccc2cc1C(=O)NCC(c1cccs1)N(C)C (configuration not stated)	35	-281	22	0	-1	10	nt
O=C1N(c2ccccc2C(F)(F)F)O[C@]1(c1ccccc1)C1CCCCC1	-2	22	nt	54*	0	6	64*
Cc1ccc(C(=O)OCC(=O)Nc2ccccc2C(F)(F)F)cc1S(=O)(=O)N1CCCCC1	-13	12	nt	17	0	-5	nt
O=[N+]([O-])c1cc(S(=O)(=O)NCCCN2CCOCC2)ccc1Cl	-15	9	16	13	-1	-1	nt
COc1cc(C2c3cc4c(cc3C3OC(=O)C2C3CO)OCO4)cc(OC)c1OC (configuration not stated)	12	24	nt	53*	-2	-37	75*
CCOc1ccc(C(C(=O)NCC2CCCO2)N(Cc2cccnc2)C(=O)c2snc(C(N)=O)c2N)cc1 (configuration not stated)	-9	4	nt	4	0	-1	nt
CC(C)(O)C#Cc1ccc([C@@H]2C[C@H]3CN(c4ccccc4)C(=O)[C@]34CCCN24)s1	24	-7	nt	60*	-1	-1	44*
Cc1ccc2nc(NC(=S)NC(=O)c3ccc(OC(C)C)cc3)sc2c1	35	-38	nt	-8	0	-3	nt
COc1ccc(S(=O)(=O)N2c3cc(C)ccc3OCC2C(C)(C)C)cc1 (configuration not stated)	14	11	26	50*	4	-38	59*
C=Cc1ccc(Cn2c(C)c(C(=O)NCc3cccc(C)c3)sc2=O)cc1	12	-2	nt	1	-2	5	nt
O=C(/C=C/c1ccccc1Cl)c1ccc(O)cc1	28	-237	9	59*	0	-10	-38
O=C(Nc1ccccn1)c1csc2c1CCCC2	18	-143	25	-14	0	0	nt
COc1ccc(NC(=O)COC(=O)c2c(NC(C)=O)sc(C)c2C)cc1	7	-9	nt	56*	3	-45	24
COC1(OC)C=CC(=O)C=C1NC(=O)c1ccccc1OC(C)=O	-10	-2	nt	66*	-3	6	69*
COc1ccc(Cc2c(-c3ccco3)nc3ccc(Br)cn23)c(C)c1	-4	-21	nt	53*	0	-26	-13

Screening data as filed in PubChem BioAssay.
